# Compound activity as filed in PubChem BioAssay.
# D3 antag = qHTS of D3 Dopamine Receptor Antagonist: qHTS | actives 2.5% (n = 360,000) | D3R cells, DiscoveRx beta-arrestin luminescence, antagonist mode; stronger effect = lower value | max response, negative = inhibition, % | AID 652054, 2013 | D(3) dopamine receptor (Homo sapiens), P35462; in the data active = max response below about -50%; inconclusive = no clear call, values can overlap the other calls; note: % is set by controls: 0 for no effect and ±100 for the full control effect
# Target sequence (P35462 whole entry, looked up): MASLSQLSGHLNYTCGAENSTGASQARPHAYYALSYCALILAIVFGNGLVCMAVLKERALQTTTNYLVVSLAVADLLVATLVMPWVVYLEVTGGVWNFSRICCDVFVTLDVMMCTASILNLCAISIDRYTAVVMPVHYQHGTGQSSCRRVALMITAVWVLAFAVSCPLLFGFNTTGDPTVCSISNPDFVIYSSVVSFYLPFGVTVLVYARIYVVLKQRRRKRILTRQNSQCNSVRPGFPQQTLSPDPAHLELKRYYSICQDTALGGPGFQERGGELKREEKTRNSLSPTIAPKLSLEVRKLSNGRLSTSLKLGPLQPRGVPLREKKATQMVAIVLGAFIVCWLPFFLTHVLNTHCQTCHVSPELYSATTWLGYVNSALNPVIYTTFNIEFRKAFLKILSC
#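 Cells expressing the human receptor were seeded at 1500 cells/well, incubated overnight at 37 degrees C in 5% CO2, then exposed to library compounds with dopamine controls for 90 minutes at 37 degrees C before luminescent detection.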
# DRD3 agonist = qHTS of D3 Dopamine Receptor Agonist: qHTS; max activation, %; D(3) dopamine receptor (Homo sapiens), P35462; AID 652048, 2013; actives 0.58% (n = 410,000); D3R DiscoveRx beta-arrestin cells, luminescence, 90 min; in the data active = max activation above about 30%; note: 0% is about no effect
#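 Agonist-mode cell screen: cells plated at 1500/well and incubated overnight at 37 °C, then exposed to library compounds for 90 min at 37 °C. Detection reagent was added for 30–60 min at room temperature, and luminescence was read.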
# KB-3-1 tox = qHTS assay for MDR1-selective chemotherapeutics: Primary screen using the parental adenocarcinoma cell KB-3-1 | Potency, µM (doses to about 46.1 µM), usual class: cytotoxic | AID 1347075, 2019 | actives 1.4% (n = 400,000) | KB-3-1 viability, CellTiter-Glo ATP luminescence, 72 h; note: potency is the fitted concentration of half-maximal effect; % is set by controls: 0 for no effect and ±100 for the full control effect; nearly all actives have a fitted effect of over 60% in size
#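 Viability of parental KB-3-1 cells, measured by CellTiter-Glo luminescence, followed a 72 h incubation at 37 °C with pinned compounds in phenol-red-free DMEM containing 10% FBS.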
# MCF10A rereplic = A quantitative high throughput screen for small molecules that induce DNA re-replication in MCF 10a normal breast cells; Potency, µM (series often up to 46.1 µM), for the others: top-dose activity, positive = re-replication, usual class: activators; AID 624296, 2012; MCF 10A DNA re-replication, Hoechst nuclear intensity, 48 h; actives 2.9% (n = 350,000); note: potency is the fitted concentration of half-maximal effect; % of control where 0% means no effect; nearly all actives have a fitted effect of over 50% in size
# SW480 rerep = A quantitative high throughput screen for small molecules that induce DNA re-replication in SW480 colon adenocarcinoma cells. SW480 DNA re-replication, Hoechst DNA content imaging, 48 h. Potency, µM (titrated, usually from 46.1 µM), for inactives: at the top dose re-replication activation, hits mostly activators. actives 1.8% (n = 340,000); note: potency is the fitted concentration of half-maximal effect; % of control where 0% means no effect; nearly all actives have a fitted effect of over 55% in size
#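 SW480 cells exposed to compounds for 48 hr at 37 C, 5% CO2, then Hoechst-stained 40 min. Nuclear DNA content imaged by fluorescence scanning (405 nm excitation, 500-530 nm emission); re-replication scored as increased high-intensity nuclei.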
# KB-V1 cytotox = qHTS assay for MDR1-selective chemotherapeutics: Primary screen using the drug-selected MDR subline cells KB-V1. KB-V1 MDR cells viability, CellTiter-Glo, 72 h. Potency, µM (doses to about 46.1 µM), most hits filed as cytotoxic. actives 3.4% (n = 400,000). AID 1347076, 2019; note: potency is the fitted concentration of half-maximal effect; % is set by controls: 0 for no effect and ±100 for the full control effect; nearly all actives have a fitted effect of over 60% in size
#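 Readout: CellTiter-Glo luminescence, 10 min after addition. Cells: KB-V1 MDR subline, 72 h at 37 degrees C with compound. Analysis: corrected, normalized data fitted to concentration-effect curves.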
# * marks the source's active call; other numbers are inactive results; i = inactive; u = inconclusive; x = not tested or not shown; [ ] = dose if it differs, or a comment. An excerpt weighted towards active compounds, which were near 8.9% of everything screened. Unless noted, calls come from the whole dose curve; as a rule, active = well fitted curve in the direction sought with a large enough effect; inconclusive = small, poorly fitted or top-dose-only effect, or another doubt; inactive = no such curve, though single readings can be large; an effect the other way counts as inactive or inconclusive.
SMILES,D3 antag,DRD3 agonist,KB-3-1 tox,MCF10A rereplic,SW480 rerep,KB-V1 cytotox
C#C[C@]1(O)CC[C@@H]2[C@H]3CCC4=CCCC[C@@H]4[C@@H]3CC[C@@]21C,x,x,x,10µM*,2%[20.6 µM],x
Cc1c(C(=O)N(Cc2ccccc2F)C2CCS(=O)(=O)C2)oc2ccccc12 (centres undefined),x,1,i,x,x,i
CCc1noc(C)c1C(=O)Nc1nc(-c2cccs2)cs1,1,8,i,14%,-44%,u
COC(=O)[C@@H]1[C@H]2SC(C)(C)[C@H](C(=O)OC)N2C(=O)N1Cc1cc2ccccc2n1S(=O)(=O)c1ccccc1,x,x,i,x,x,i
COc1cccc(OCC(=O)NCCS(=O)(=O)N2CCN(c3ccccc3F)CC2)c1,x,-5,x,x,x,x
CCOc1ccc(C(=O)Nc2nnc(S(=O)(=O)Nc3ccccc3)s2)cc1,x,-1,i,x,x,i
CCOC(=O)COc1ccc(/C=C/[N+](=O)[O-])c(OCC(=O)OCC)c1,-5,1,u,u,u,i
CCOC(=O)[C@H](CCc1ccccc1)N[C@@H](C)C(=O)N1Cc2cc(OC)c(OC)cc2C[C@H]1C(=O)O,x,6,x,x,x,x
CC(C)(C)NC(=O)C(CCc1ccccc1)n1c(=O)c(-c2cc3ccccc3[nH]2)nc2ccccc21 (centres undefined),18,2,i,x,x,u
CN1C(c2ccc(F)cc2)=CS/C1=C(\C#N)c1nnc2n1-c1ccccc1SC2,-11,8,i,12µM*,-4%,i
CCn1c(O)c(C=Nc2ccccc2)n(-c2ccccc2)c1=S,0,-6,5.8µM*,3%,17%[9.22 µM],u
CN(C)CCN=Cc1c(O)n(-c2ccc(S(=O)(=O)N3CCOCC3)cc2)c(=O)c2ccccc12,-11,-9,i,-28%,18µM*,i
CCc1nc2ccc(C(=O)NCCCn3ccnc3)cn2c1N(C)C(=O)COc1ccccc1,0,2,i,x,x,u
Cc1scc(C(=O)N2CCN(S(C)(=O)=O)CC2)c1-c1ccccc1,12,8,i,-4%,0%,23µM*
Cc1ccc(CN2C(=O)C3CCCN3c3ncccc32)cc1 (centres undefined),23,-4,i,23µM*,u,i
COc1ccc(Cl)cc1NC(=O)CSC1=Nc2ccccc2C2=NC(CC(=O)NCc3ccc4c(c3)OCO4)C(=O)N12 (centres undefined),x,-9,i,x,x,i
CCc1nnc(NC(=O)c2sc3nc4c(cc3c2N)CCCCC4)s1,-8,0,u,16µM*,8.2µM*,i
CCOc1ccc(CC(=O)NCCS(=O)(=O)N2CCN(c3ccccc3OC)CC2)cc1,x,2,x,x,x,x
Cc1cccn2cc(-c3ccc(S(=O)(=O)N4CCCCC4)cc3)nc12,2,19,i,21%,2%,i
N#Cc1c(NC(=O)Cn2cnc3ccccc3c2=O)oc(-c2ccccc2)c1-c1ccccc1,-61*,5,i,12%,-9%,i
CCCC(CCC)C(=O)O,6,4,i,-5%,0%,i
O=C1CCCC2=C1C(c1ccc(O)cc1)c1c(ccc3ccccc13)N2 (centres undefined),-21,11,i,16µM*,u,i
CCOC(=O)c1c(C)[nH]c(CCC(=O)NCc2ccc(N(C)C)cc2)c1C,x,5,x,x,x,x
C[C@@H]1C(c2ccccc2)=NN(c2ccccc2)[C@H]1C(=O)N1CCOC1=O,11,-9,i,9%,u,i
Cc1ccc(Cl)cc1N1CCN(CCCNc2ncnc3onc(-c4ccc(F)cc4)c23)CC1,x,-24,i,x,x,i
SMILES,D3 antag,DRD3 agonist,KB-3-1 tox,MCF10A rereplic,SW480 rerep,KB-V1 cytotox
Cc1ccc(N=Nc2c(N)[nH]n3c(=O)cc(C)nc23)cc1,u,-10,18µM*,u,-15%,23µM*
CN(C)c1ccc(C(=C2C=CC(=[N+](C)C)C=C2)c2ccccc2)cc1,x,-9,x,u,27%,x
Cc1ccc(NC(=O)c2cc(-c3ccccc3)nn2-c2ccccc2)cc1,0,-19,u,21µM*,28%,21µM*
Cc1ccc(NC(=O)CN(C)C(=O)C(C)N2CCN(Cc3ccccc3C)CC2)cc1 (centres undefined),-7,-2,i,0%,1%,9.2µM*
COc1ccc(NC(=O)CSc2c3c(nc4ccc(Cl)cc24)CCCC3)cc1Cl,x,-3,x,x,x,x
c1ccc(CCNc2ccccn2)nc1,2,6,i,0%,-4%,u
CC(=O)ON(C(C)=O)c1ccc(/C=C2\C=Cc3ccccc32)cc1,x,x,i,x,x,i
COc1ccc(-c2cc3ccc(O)c(CN4CCCC(C)C4)c3oc2=O)cc1OC (centres undefined),x,-7,i,x,x,i
CCOc1ccc(C(=O)NC(=S)Nc2cccc(S(=O)(=O)NC3=NCCC3)c2)cc1,-28,-6,2.3µM*,2.6µM*,u,7.3µM*
O=S(=O)(c1ccc(Oc2ccc(Br)cc2F)nc1)N1CCCCC1,u,0,u,20%,u,23µM*
Cc1onc(-c2ccccc2)c1C(=O)NCCc1ccncc1,-11,-11,i,13%,27%,i
O=S(=O)(NNC(=S)Nc1ccc(S(=O)(=O)Nc2ncccn2)cc1)c1ccc(Br)cc1,-7,6,i,-1%,0%,i
COc1cc(/C=N\NC(=O)CC#N)ccc1OC/C=C/c1ccccc1,-6,-4,i,6%,u,i
COc1cc(-c2nnc(COC(=O)C3c4ccccc4Oc4ccccc43)o2)cc(OC)c1OC,52,10,i,9%,-5%,i
CN(CC1CCCN(CCc2cccc(C(F)(F)F)c2)C1)C(=O)c1ccco1 (centres undefined),-63*,-13,i,-7%,0%,i
CCOC(=O)C1=C(c2ccccc2)NC(SCC(=O)Nc2cccc(C)c2)=C(C#N)C1c1ccco1 (centres undefined),21,17,i,u,18µM*,15µM*
CCOC(=O)c1c(C)[nH]c(CCC(=O)Nc2ccccc2C(=O)OC)c1C,x,6,x,x,x,x
Cc1cc(/C=N/NC(=O)Cn2c3ccccc3c(=O)c3ccccc32)c(C)n1-c1ccc(Cl)cc1,-21,-17,u,12µM*,16%,i
